Reference: the supplement of paper PMC12282887
Where a name gives a salt, the structure may show the parent alone. ± gives the standard deviation of the averaged measurements.

Columns and labels:
Assay in all cases: promoter activity interaction Z-score (Lux/OD deviation from empty-vector control); higher = stronger promoter induction by the compound
[1] = tested on: E. coli BW25113 acrABp lux reporter
In short: (§1)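 Reporter strains of E. coli BW25113 grew at 37°C in 40 µl LB Lennox in 384-well plates. Readings of OD600 and luminescence were taken every 30 min over 12 h, integrated over 0–8 h (wild type) or 1–9 h (deletion strains), and wells below 10% of the median growth value were excluded. Scores are Z-transformed residuals of growth-normalised luminescence from a fit against a control.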

[2] = tested on: E. coli BW25113 micFp lux reporter
In short: as §1

[3] = tested on: E. coli BW25113 ompFp lux reporter
In short: as §1

[4] = tested on: E. coli BW25113 robp lux reporter
In short: as §1

[5] = tested on: E. coli BW25113 soxSp lux reporter
In short: as §1

[6] = tested on: E. coli BW25113 tolCp lux reporter
In short: as §1

[7] = 28.9 µg/ml, genetic background: wild type
[8] = 28.9 µg/ml, genetic background: ΔmarA
[9] = 28.9 µg/ml, genetic background: Δrob
[10] = 28.9 µg/ml, genetic background: ΔsoxS
[11] = 57.7 µg/ml, genetic background: wild type
[12] = 57.7 µg/ml, genetic background: ΔmarA
[13] = 57.7 µg/ml, genetic background: Δrob
[14] = 57.7 µg/ml, genetic background: ΔsoxS
[15] = 115.5 µg/ml, genetic background: wild type
[16] = 115.5 µg/ml, genetic background: ΔmarA
[17] = 115.5 µg/ml, genetic background: Δrob
[18] = 115.5 µg/ml, genetic background: ΔsoxS
[19] = 230.9 µg/ml, genetic background: wild type
[20] = 230.9 µg/ml, genetic background: ΔmarA
[21] = 230.9 µg/ml, genetic background: Δrob
[22] = 230.9 µg/ml, genetic background: ΔsoxS

O=C(O)COCCN1CCN(C(c2ccccc2)c2ccc(Cl)cc2)CC1 (stereo unspecified) [Cetirizine dihydrochloride]
promoter activity interaction Z-score [1, 7]: 0.153 ± 0.22 | promoter activity interaction Z-score [1, 8]: -0.276 ± 0.91 | promoter activity interaction Z-score [1, 9]: 0.0774 ± 0.078 | promoter activity interaction Z-score [1, 10]: 0.344 ± 0.22 | promoter activity interaction Z-score [1, 11]: 0.202 ± 0.41 | promoter activity interaction Z-score [1, 12]: -0.0899 ± 0.93 | promoter activity interaction Z-score [1, 13]: -0.297 ± 0.33 | promoter activity interaction Z-score [1, 14]: 0.424 ± 0.48 | promoter activity interaction Z-score [1, 15]: -0.397 ± 0.14 | promoter activity interaction Z-score [1, 16]: -0.531 ± 0.29 | promoter activity interaction Z-score [1, 17]: -0.491 ± 0.057 | promoter activity interaction Z-score [1, 18]: -0.239 ± 0.68 | promoter activity interaction Z-score [1, 19]: -0.0515 ± 0.05 | promoter activity interaction Z-score [1, 20]: -0.913 ± 0.67 | promoter activity interaction Z-score [1, 21]: -0.435 ± 0.21 | promoter activity interaction Z-score [1, 22]: -0.388 ± 0.13 | promoter activity interaction Z-score [2, 7]: 0.013 ± 0.03 | promoter activity interaction Z-score [2, 8]: -0.101 ± 0.1 | promoter activity interaction Z-score [2, 9]: 0.0307 ± 0.16 | promoter activity interaction Z-score [2, 10]: -0.145 ± 0.42 | promoter activity interaction Z-score [2, 11]: 0.36 ± 0.081 | promoter activity interaction Z-score [2, 12]: 0.049 ± 0.28 | promoter activity interaction Z-score [2, 13]: -0.0293 ± 0.15 | promoter activity interaction Z-score [2, 14]: 0.0699 ± 0.025 | promoter activity interaction Z-score [2, 15]: -0.327 ± 0.23 | promoter activity interaction Z-score [2, 16]: 0.145 ± 0.13 | promoter activity interaction Z-score [2, 17]: 0.0776 ± 0.1 | promoter activity interaction Z-score [2, 18]: 0.0293 ± 0.34 | promoter activity interaction Z-score [2, 19]: -0.141 ± 0.27 | promoter activity interaction Z-score [2, 20]: -0.0442 ± 0.057 | promoter activity interaction Z-score [2, 21]: 0.195 ± 0.18 | promoter activity interaction Z-score [2, 22]: 0.145 ± 0.13 | promoter activity interaction Z-score [3, 7]: 0.228 ± 0.026 | promoter activity interaction Z-score [3, 8]: 0.523 ± 0.32 | promoter activity interaction Z-score [3, 9]: 0.79 ± 0.32 | promoter activity interaction Z-score [3, 10]: 0.079784 ± 6.4e-05 | promoter activity interaction Z-score [3, 11]: 0.523 ± 0.44 | promoter activity interaction Z-score [3, 12]: 0.651 ± 0.083 | promoter activity interaction Z-score [3, 13]: 0.368 ± 0.14 | promoter activity interaction Z-score [3, 14]: -0.205 ± 0.16 | promoter activity interaction Z-score [3, 15]: -0.463 ± 0.064 | promoter activity interaction Z-score [3, 16]: -0.0368 ± 0.095 | promoter activity interaction Z-score [3, 17]: -0.449 ± 0.31 | promoter activity interaction Z-score [3, 18]: -0.656 ± 0.25 | promoter activity interaction Z-score [3, 19]: 0.136 ± 0.46 | promoter activity interaction Z-score [3, 20]: 0.203 ± 0.1 | promoter activity interaction Z-score [3, 21]: -0.688 ± 0.7 | promoter activity interaction Z-score [3, 22]: -0.667 ± 0.25 | promoter activity interaction Z-score [4, 7]: -0.0279 ± 0.081 | promoter activity interaction Z-score [4, 8]: 0.621 ± 0.13 | promoter activity interaction Z-score [4, 9]: 0.0745 ± 0.28 | promoter activity interaction Z-score [4, 10]: -0.318 ± 0.5 | promoter activity interaction Z-score [4, 11]: 0.609 ± 0.057 | promoter activity interaction Z-score [4, 12]: 0.466 ± 0.37 | promoter activity interaction Z-score [4, 13]: -0.327 ± 0.31 | promoter activity interaction Z-score [4, 14]: 0.0119 ± 0.7 | promoter activity interaction Z-score [4, 15]: -0.592 ± 0.34 | promoter activity interaction Z-score [4, 16]: 0.00802 ± 0.12 | promoter activity interaction Z-score [4, 17]: -0.339 ± 0.12 | promoter activity interaction Z-score [4, 18]: -0.844 ± 0.1 | promoter activity interaction Z-score [4, 19]: -0.359 ± 0.2 | promoter activity interaction Z-score [4, 20]: -0.425 ± 0.43 | promoter activity interaction Z-score [4, 21]: -1.18 ± 0.85 | promoter activity interaction Z-score [4, 22]: -0.876 ± 0.55 | promoter activity interaction Z-score [5, 7]: 0.227 ± 0.035 | promoter activity interaction Z-score [5, 8]: 0.219 ± 0.05 | promoter activity interaction Z-score [5, 9]: 0.143 ± 0.03 | promoter activity interaction Z-score [5, 10]: 0.36 ± 0.29 | promoter activity interaction Z-score [5, 11]: 0.625 ± 0.26 | promoter activity interaction Z-score [5, 12]: 0.233 ± 0.067 | promoter activity interaction Z-score [5, 13]: 0.113 ± 0.061 | promoter activity interaction Z-score [5, 14]: 0.411 ± 0.45 | promoter activity interaction Z-score [5, 15]: 0.0448 ± 0.13 | promoter activity interaction Z-score [5, 16]: 0.311 ± 0.1 | promoter activity interaction Z-score [5, 17]: 0.108 ± 0.041 | promoter activity interaction Z-score [5, 18]: 0.145 ± 0.43 | promoter activity interaction Z-score [5, 19]: 0.0238 ± 0.4 | promoter activity interaction Z-score [5, 20]: 0.289 ± 0.11 | promoter activity interaction Z-score [5, 21]: 0.127 ± 0.06 | promoter activity interaction Z-score [5, 22]: -0.0281 ± 0.68 | promoter activity interaction Z-score [6, 7]: -0.028 ± 0.45 | promoter activity interaction Z-score [6, 8]: 0.994 ± 0.066 | promoter activity interaction Z-score [6, 9]: 0.083 ± 0.48 | promoter activity interaction Z-score [6, 10]: 0.251 ± 1.2 | promoter activity interaction Z-score [6, 11]: 1.49 ± 0.11 | promoter activity interaction Z-score [6, 12]: 0.225 ± 0.61 | promoter activity interaction Z-score [6, 13]: 0.369 ± 1.3 | promoter activity interaction Z-score [6, 14]: -0.607 ± 0.17 | promoter activity interaction Z-score [6, 15]: 0.247 ± 0.057 | promoter activity interaction Z-score [6, 16]: -0.0757 ± 0.41 | promoter activity interaction Z-score [6, 17]: 0.295 ± 0.29 | promoter activity interaction Z-score [6, 18]: -0.698 ± 0.023 | promoter activity interaction Z-score [6, 19]: 0.059 ± 0.6 | promoter activity interaction Z-score [6, 20]: -0.764 ± 0.4 | promoter activity interaction Z-score [6, 21]: -0.176 ± 0.18 | promoter activity interaction Z-score [6, 22]: 0.432 ± 0.65
